The supplement of paper PMC11732987, “Enantioselective OTUD7B fragment discovery through chemoproteomics screening and high-throughput optimisation” (Communications Chemistry, 2025)

Key:
Assay in all cases: log2 ratio of Biotin-Ahx-Ub-VS probe labelling (fragment/DMSO); higher = less target engagement (more negative = stronger competition), active = hit call of the paper (q ≤ 0.05, log2 ratio ≤ -1)
Details in all cases: compound concentration: 200 uM; treatment time: 3 h
[1] = target: T1, USP19 (UniProt O94966)
T1 sequence (whole entry): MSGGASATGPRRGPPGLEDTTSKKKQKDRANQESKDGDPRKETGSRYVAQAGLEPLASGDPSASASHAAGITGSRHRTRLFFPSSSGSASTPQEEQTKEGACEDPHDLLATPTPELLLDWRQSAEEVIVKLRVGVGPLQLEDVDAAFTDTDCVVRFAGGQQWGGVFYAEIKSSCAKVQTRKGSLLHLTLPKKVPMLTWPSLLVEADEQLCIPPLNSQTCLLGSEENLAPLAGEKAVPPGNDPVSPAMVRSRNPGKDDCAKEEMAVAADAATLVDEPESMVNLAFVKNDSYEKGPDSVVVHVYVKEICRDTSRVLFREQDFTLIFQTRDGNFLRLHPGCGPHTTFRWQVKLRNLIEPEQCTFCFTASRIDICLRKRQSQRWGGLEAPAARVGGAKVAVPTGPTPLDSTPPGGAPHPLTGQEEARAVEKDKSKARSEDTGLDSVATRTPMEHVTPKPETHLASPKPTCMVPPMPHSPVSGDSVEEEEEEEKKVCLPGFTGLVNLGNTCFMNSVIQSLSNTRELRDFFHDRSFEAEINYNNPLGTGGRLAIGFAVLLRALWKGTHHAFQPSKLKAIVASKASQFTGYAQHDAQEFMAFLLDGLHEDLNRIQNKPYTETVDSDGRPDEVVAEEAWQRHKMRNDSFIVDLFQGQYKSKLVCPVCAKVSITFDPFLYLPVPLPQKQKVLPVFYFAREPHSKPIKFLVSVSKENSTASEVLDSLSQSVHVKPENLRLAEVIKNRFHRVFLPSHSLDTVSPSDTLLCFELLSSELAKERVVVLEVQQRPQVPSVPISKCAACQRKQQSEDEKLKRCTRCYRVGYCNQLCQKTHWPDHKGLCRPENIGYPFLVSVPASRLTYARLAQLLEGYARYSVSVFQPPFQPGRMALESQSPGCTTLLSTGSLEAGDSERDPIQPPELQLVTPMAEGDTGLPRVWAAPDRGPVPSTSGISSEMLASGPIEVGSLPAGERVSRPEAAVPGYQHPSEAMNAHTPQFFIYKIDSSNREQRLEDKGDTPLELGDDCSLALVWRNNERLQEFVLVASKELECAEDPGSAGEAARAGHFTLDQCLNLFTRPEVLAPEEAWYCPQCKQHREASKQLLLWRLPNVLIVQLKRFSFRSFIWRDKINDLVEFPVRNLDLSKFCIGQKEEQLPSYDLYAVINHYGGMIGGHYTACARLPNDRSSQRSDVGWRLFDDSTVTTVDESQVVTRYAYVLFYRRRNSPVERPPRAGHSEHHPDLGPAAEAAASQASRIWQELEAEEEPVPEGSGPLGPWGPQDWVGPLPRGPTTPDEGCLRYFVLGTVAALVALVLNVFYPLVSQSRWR
In short: (§1)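 HEK293T lysate, 495 µg per sample in Tris/CHAPS/IGEPAL buffer with protease inhibitors, was treated in triplicate with fragment at 200 µM or vehicle for 3 h and then with Biotin-Ahx-Ub-VS at 0.5 µM final for 1 h. Labelled DUBs were NeutrAvidin-enriched, digested with LysC and trypsin, and run by diaPASEF LC-MS/MS. Spectronaut label-free quantities were global-median-normalised, and values are average log2 fragment/vehicle ratios by unpaired t-test on proteins with ≥2 unique peptides.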

[2] = target: T2, USP22 (UniProt Q9UPT9)
T2 sequence (whole entry): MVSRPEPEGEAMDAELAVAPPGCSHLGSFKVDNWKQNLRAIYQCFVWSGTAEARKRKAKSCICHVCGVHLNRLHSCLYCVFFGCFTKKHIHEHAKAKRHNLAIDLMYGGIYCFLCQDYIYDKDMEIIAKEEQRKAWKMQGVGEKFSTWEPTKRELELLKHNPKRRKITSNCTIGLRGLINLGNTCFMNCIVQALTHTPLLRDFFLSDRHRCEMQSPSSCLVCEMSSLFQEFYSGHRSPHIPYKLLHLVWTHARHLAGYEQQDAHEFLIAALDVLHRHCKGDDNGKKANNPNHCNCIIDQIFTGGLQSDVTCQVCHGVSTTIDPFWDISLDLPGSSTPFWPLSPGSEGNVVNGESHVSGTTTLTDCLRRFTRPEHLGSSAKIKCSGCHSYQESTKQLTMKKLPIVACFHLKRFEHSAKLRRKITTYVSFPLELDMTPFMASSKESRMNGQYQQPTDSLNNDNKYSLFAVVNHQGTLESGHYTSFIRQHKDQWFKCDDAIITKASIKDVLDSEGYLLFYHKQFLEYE
In short: as §1

[3] = target: USP24 (UniProt Q9UPU5)
Chain of USP24 (Q9UPU5 whole entry): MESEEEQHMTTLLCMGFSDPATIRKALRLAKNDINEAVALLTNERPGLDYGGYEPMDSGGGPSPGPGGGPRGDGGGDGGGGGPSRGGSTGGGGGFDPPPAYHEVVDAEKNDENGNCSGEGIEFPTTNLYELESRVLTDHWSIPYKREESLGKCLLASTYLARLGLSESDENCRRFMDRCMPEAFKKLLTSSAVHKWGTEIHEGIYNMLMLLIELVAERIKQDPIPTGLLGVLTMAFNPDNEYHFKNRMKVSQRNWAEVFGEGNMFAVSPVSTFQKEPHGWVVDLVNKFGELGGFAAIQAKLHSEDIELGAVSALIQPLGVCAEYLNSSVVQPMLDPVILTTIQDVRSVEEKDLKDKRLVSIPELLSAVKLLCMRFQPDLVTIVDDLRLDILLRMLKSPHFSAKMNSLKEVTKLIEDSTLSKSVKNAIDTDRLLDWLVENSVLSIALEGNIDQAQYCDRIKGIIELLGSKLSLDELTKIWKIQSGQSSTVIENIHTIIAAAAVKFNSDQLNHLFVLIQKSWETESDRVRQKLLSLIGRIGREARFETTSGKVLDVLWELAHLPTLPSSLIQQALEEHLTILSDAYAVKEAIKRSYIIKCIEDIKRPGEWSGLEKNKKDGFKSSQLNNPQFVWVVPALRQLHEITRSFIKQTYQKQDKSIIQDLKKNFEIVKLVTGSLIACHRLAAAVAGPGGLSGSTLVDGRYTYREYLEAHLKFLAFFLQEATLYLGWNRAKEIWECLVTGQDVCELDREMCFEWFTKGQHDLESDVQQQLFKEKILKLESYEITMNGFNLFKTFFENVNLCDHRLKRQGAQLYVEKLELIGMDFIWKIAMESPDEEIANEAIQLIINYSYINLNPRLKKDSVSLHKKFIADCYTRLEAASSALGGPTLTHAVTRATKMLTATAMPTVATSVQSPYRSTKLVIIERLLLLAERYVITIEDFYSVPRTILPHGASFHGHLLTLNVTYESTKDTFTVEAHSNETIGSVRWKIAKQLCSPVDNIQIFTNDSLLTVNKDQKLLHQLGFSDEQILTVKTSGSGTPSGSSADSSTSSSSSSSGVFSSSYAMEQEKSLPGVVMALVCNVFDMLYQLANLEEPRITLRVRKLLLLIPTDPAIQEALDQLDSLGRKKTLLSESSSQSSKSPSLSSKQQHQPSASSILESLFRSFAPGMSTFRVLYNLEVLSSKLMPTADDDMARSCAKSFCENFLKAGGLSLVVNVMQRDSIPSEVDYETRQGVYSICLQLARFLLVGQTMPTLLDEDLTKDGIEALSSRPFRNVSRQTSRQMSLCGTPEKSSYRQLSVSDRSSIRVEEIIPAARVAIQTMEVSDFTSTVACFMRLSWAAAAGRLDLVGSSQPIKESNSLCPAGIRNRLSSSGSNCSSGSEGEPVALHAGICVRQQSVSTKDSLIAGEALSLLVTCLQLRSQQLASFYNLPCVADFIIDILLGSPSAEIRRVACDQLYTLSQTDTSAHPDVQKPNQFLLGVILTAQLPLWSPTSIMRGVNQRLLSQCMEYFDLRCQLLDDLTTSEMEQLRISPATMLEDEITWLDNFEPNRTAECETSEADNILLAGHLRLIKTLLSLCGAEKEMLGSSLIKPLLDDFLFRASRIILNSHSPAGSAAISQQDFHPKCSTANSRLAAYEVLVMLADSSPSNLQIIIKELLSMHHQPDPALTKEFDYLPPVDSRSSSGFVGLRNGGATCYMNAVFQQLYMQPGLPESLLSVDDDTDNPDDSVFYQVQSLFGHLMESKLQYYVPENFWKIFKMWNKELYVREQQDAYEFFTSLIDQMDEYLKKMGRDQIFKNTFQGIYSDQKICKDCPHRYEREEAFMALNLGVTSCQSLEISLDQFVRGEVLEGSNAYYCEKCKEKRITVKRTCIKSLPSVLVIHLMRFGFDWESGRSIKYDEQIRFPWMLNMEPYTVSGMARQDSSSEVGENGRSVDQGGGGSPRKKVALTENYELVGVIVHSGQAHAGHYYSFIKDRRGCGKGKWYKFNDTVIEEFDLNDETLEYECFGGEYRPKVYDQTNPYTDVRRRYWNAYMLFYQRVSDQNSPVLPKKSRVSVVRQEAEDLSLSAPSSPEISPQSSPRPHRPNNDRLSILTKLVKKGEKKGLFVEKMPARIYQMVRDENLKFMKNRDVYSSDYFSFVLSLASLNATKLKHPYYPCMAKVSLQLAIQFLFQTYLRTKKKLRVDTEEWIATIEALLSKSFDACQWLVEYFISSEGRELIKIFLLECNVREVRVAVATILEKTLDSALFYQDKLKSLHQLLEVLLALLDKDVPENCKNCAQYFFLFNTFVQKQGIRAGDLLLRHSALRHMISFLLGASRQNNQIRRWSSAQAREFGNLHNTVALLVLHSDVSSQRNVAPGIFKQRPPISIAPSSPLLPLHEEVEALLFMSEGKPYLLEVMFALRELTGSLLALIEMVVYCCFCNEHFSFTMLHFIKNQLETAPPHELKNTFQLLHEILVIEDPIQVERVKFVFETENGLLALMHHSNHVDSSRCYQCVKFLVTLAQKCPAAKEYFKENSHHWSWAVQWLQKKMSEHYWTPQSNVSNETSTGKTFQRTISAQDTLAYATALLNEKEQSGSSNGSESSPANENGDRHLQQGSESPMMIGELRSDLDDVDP
In short: as §1

[4] = target: T3, USP25 (UniProt Q9UHP3)
T3 sequence (whole entry): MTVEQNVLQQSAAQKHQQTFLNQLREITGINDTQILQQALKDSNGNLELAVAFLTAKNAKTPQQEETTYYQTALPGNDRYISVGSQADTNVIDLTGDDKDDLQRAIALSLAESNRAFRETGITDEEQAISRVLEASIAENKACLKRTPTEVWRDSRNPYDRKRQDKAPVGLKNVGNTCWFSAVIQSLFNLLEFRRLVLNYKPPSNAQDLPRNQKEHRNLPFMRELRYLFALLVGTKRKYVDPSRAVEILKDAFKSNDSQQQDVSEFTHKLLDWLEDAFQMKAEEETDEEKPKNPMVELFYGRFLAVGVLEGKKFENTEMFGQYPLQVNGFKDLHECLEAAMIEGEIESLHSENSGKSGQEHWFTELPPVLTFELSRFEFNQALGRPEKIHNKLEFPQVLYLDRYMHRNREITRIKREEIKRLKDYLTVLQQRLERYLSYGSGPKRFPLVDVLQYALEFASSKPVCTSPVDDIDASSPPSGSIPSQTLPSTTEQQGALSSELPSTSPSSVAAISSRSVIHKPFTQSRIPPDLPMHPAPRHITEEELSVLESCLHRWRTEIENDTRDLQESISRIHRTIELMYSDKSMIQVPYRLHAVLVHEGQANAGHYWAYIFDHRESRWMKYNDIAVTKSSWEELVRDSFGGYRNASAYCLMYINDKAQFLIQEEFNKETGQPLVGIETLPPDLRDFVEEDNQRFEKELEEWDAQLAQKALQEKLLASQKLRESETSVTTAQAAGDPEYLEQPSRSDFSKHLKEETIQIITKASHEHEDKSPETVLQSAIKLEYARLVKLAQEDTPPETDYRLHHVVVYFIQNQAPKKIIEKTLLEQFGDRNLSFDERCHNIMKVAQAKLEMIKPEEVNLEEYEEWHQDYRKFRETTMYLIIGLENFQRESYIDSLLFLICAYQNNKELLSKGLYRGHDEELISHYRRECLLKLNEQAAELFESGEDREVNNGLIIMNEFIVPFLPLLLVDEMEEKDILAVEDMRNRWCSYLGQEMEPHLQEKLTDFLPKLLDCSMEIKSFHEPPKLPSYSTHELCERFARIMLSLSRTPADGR
In short: as §1

[5] = target: T4, USP28 (UniProt Q96RU2)
T4 sequence (whole entry): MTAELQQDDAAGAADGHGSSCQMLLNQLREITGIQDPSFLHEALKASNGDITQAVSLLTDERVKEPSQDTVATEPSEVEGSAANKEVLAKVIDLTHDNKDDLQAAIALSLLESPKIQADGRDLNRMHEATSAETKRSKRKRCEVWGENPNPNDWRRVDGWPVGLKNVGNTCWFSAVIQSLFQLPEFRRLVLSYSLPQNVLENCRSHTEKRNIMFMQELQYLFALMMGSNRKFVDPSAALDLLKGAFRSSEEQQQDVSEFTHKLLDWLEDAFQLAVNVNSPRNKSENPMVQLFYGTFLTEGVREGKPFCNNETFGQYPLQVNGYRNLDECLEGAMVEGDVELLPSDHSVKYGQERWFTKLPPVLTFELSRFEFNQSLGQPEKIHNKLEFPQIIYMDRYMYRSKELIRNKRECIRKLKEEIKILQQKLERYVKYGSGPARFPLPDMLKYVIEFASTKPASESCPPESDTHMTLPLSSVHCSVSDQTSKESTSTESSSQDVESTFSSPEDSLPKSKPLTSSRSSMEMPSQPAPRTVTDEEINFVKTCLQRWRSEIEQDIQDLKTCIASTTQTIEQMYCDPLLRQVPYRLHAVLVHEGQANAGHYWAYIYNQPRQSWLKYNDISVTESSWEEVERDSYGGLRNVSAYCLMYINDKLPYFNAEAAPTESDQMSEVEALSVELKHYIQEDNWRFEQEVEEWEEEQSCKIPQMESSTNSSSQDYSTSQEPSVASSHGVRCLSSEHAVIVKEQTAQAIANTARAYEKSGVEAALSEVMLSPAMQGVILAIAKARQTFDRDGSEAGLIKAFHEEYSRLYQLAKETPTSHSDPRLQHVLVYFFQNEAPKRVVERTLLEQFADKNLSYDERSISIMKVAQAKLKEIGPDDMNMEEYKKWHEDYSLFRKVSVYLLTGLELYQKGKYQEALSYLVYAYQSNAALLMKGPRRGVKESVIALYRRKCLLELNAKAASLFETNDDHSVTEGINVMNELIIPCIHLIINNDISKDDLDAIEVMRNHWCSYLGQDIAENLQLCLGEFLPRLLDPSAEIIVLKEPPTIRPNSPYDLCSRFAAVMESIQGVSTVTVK
In short: as §1

Measured: log2 ratio of Biotin-Ahx-Ub-VS probe labelling

O=C(CCl)Nc1ccccc1C(F)(F)F
inactive: [1] -0.154 | [2] -0.117 | [3] -0.445 | [4] -0.713 | [5] -0.598
